Compound activity as filed in PubChem.
Shown are actives, neighbours in structure and some others; about 2.7% of the full set was active somewhere.
Nrf2 ARE act – activators of Nrf2 (ARE) signaling; AREc32 ARE-luciferase reporter (MCF7-derived line), luminescence, 24 h; 410,000 compounds, 0.31% hits; Potency, µM (highest dose often 46.1 µM), without a hit: top-dose activation, usual class: activators; AID 624171; also: potency is read from the fitted curve at half-maximal effect; % of control where 0% means no effect; nearly all actives have a fitted effect of over 65% in size
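Luminescent ARE reporter assay in AREc32_Fluc cells: overnight plating at 37 deg C, 24 hr compound incubation, Steady-Glo added, 30 min RT before reading.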
ERG-DNA inh – inhibitors of human ERG Ets domain-DNA interaction. fluorescence polarization, His-ERG Ets domain / labelled DNA. P11308. Potency, µM (series often up to 76.9 µM), for the others: at the highest dose FP activity, negative = inhibition, hits mostly inhibitors. 370,000 compounds, 0.028% hits; active = well fitted inhibition curve with a large enough effect in the polarisation, with a control signal flat; inconclusive = small, poorly fitted or top-dose-only effect, or effect the other way, or a change in a side signal; inactive = no such curve, though single readings can be large or run the other way; the % refers to the polarisation;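 also: polarization taken with two DNA probes labelled with fluorescein and Texas red; potency is read from the fitted curve at half-maximal effect; % of control where 0% means no effect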
Target sequence (P11308 whole entry, looked up, the tested form may be a part): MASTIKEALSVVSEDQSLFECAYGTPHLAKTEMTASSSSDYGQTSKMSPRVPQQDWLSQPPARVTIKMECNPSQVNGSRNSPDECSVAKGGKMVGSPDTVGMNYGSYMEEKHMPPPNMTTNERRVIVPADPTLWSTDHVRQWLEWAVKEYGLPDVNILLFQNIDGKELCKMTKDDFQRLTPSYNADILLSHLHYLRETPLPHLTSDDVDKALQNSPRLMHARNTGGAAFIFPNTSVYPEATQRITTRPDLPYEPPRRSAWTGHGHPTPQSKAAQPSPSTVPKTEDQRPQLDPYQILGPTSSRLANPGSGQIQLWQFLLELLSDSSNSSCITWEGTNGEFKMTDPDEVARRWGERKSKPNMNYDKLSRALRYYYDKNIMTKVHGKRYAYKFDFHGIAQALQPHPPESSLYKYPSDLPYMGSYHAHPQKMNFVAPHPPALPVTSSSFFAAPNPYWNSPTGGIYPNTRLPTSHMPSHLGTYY
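His-tagged ERG Ets domain (1 uM in the protein solution; 300mM KCl, 50mM Tris-HCl, 1mM EDTA, 1mM DTT, pH 7.5) received compound, then a probe mix of 5 nM fluorescein-DNA and 100nM Texas-615-DNA. Fluorescence polarization was read for both dyes.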
A549 viability – A549 cytotoxicity, counter-screen for Nrf2 inhibitors | A549 ARE-Fluc cells, CellTiter-Fluor viability, 18-24 h | Potency, µM (series often up to 46 µM), inactives show top-dose activity change, negative = cytotoxicity, hits mostly inhibitors | 390,000 compounds, 0.16% hits | AID 504648; also: potency is read from the fitted curve at half-maximal effect; % is scaled to controls: 0 for no effect and ±100 for the full control effect
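Cytotoxicity counterscreen: CellTiter-Fluor fluorescence was measured in A549 ARE_Fluc cells after 18-24 h of compound exposure in a concentration series. The subsequent BugLite luminescent read reports ARE-luciferase activity.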
Nrf2 inh – blocks Nrf2 signaling. A549 ARE-Fluc reporter, luciferase luminescence, 18-24 h. Potency, µM (highest dose often 46 µM), for inactives: at the highest dose activity change, negative = inhibition, usual class: inhibitors. 360,000 compounds, 2.1% hits; also: potency is read from the fitted curve at half-maximal effect; % is scaled to controls: 0 for no effect and ±100 for the full control effect; nearly all actives have a fitted effect of over 60% in size
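Cells were seeded and rested 2 h, then exposed to compounds for 18-24 h. CellTiter-Fluor was read first as a viability measure. BugLite was added 15 min before the final luminescent read of ARE-luciferase activity in A549 cells.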
LDHA block – blocks human lactate dehydrogenase A; AID 1347041; 480,000 compounds, 0.15% hits; P00338; activity change, % (values are at about 110 or 230 µM); purified LDHA, NADH/diaphorase-resazurin fluorescence; hits give low values; in the data active = activity change below about -30%; inconclusive = mostly about -25% to -30%;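 also: plate controls were DMSO wells for no effect and wells without enzyme for full effect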
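Resorufin fluorescence (ex540/em590), read at 0 and 20 min after diaphorase/resazurin addition, reports the NADH left after a 5 min room-temperature reaction of 2 nM human LDH5 with 0.06 mM NADH and 0.2 mM pyruvate.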
12-LOX inh – blocks human arachidonate 12S-lipoxygenase. 580,000 compounds, 1.1% hits. Potency, µM (highest dose often 108 µM), for inactives: top-dose activity change, negative = inhibition, actives largely listed as inhibitors. purified 12hLO, xylenol orange hydroperoxide absorbance. AID 1671190; also: potency is read from the fitted curve at half-maximal effect; % is scaled to controls: 0 for no effect and ±100 for the full control effect
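Purified human 12hLO (150 nM final) in 25 mM Hepes, 0.01% Triton X-100, pH 7.0 was preincubated 15 min at room temperature with compound. Then 40 uM arachidonic acid was added, 30 min. Hydroperoxide was read by Fe-XO absorbance ratio 573/405 nm.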
Active calls of the source: *; ? = inconclusive; / = no result given; ! = a repeat was not active; [ ] = another dose, or the depositor's remark. Unless noted, calls follow the shape of the dose curve; as a rule, active = well fitted curve in the direction sought with a large enough effect; inconclusive = small, poorly fitted or top-dose-only effect, or another doubt; inactive = no such curve, though single readings can be large; an effect the other way counts as inactive or inconclusive.

SMILES | Nrf2 ARE act | ERG-DNA inh | A549 viability | Nrf2 inh | LDHA block | 12-LOX inh
COc1ccc(/C=C/C=C2C(=O)NC(=S)NC2=O)cc1 | 3.5% | / | -13.9% | ? | -0.1 | 35.5µM*
COc1ccc2c(c1)c(C(C)=O)c(C)n2Cc1ccccc1 | / | / | / | / | 0.2 | -18.3%
CC(=O)c1ccc2c(c1)C1C(Cl)C(Sc3ccccc3[N+](=O)[O-])CC1C(C(=O)O)N2 (stereo not drawn) | 0.1% | / | -13.0% | -1.2% | 13.9 | 11.2µM*
Clc1ccc(-n2nnnc2C2(NC3CCCCC3)CCCCC2)cc1 | / | / | / | / | 0.3 | ?
O=C1NC(=O)N(c2cccc(Cl)c2)C(=O)/C1=C\c1ccc(Sc2nc3ccccc3[nH]2)o1 | 3.8% | 106.2% | -6.9% | -0.3% | -20.4 | 10µM*
C[N+](C)(C)CC1CCCC(C[N+](C)(C)C)C1=O (stereo not drawn) | 11.2µM* | / | -3.7% | 0.5% | -41.0* | ?
CCOC(=O)CC(SP(=S)(OC)OC)C(=O)OCC (stereo not drawn) | / | / | / | / | / | 23.3µM*!
COc1ccc(CN2CCN(C(=O)COc3ccc4ccccc4c3)CC2)cc1OC | / | / | / | / | 5.4 | ?
CCOC(=O)CC1c2ccccc2-n2nncc2CN1Cc1ccc(OC)cc1 (stereo not drawn) | 0.2% | -4.4% | -10.9% | 23.1µM* | -0.8 | 4.5%
COc1ccc(CNC[C@H]2C[C@@H]3CCN2C[C@@H]3c2cc(-c3cccs3)nn2C)cc1 | / | / | / | / | / | 71.4%[176 µM]
CCOCCCNC(=O)N1[C@H]2CC[C@@H]1c1cnc(-c3ccc(F)cc3)nc1C2 | / | / | / | / | / | 2.4%
CC[n+]1c(-c2ccccc2)c2cc(N)ccc2c2ccc(N)cc21 | -3.3% | 15.8µM* | ? | 14.6µM* | 17.2 | ?
CCC(CC)c1cc([C@H]2CN3CC[C@H]2C[C@@H]3COC(=O)Nc2ccc(C(C)(C)C)cc2)nc(-c2ccncc2)n1 | / | / | / | / | / | 50.1µM*
O=S(=O)(c1ccc(F)c(F)c1F)N1CCN(c2ncnc3sccc23)CC1 | 4.9% | -5.4% | -0.4% | 13µM* | -7.8 | -12.0%
O=C(O)c1ccccc1SCC(=O)N1c2ccccc2Sc2ccccc21 | ? | 13.6% | -7.5% | 2.8% | -5.2 | -24.7%
Cc1cc(C)c2c(ccc3cccc[n+]32)c1 | -0.8% | 2.7% | ? | 1.3µM* | 0.1 | -9.8%
CCn1nc(/C=C/c2ccccc2)nc2c(=O)n(C)c(=O)nc1-2 | -2.8% | 6.8% | 5.8µM* | ? | 50.4 | -29.9%
O=C1NC(=O)N(c2ccccc2F)C(=O)/C1=C/c1ccc(Sc2nc3ccccc3[nH]2)o1 | 2.4% | 154.3% | ? | -0.2% | -6.5 | 31.6µM*
COc1ccc(CN2C(=O)CC(=O)NC2=S)cc1 | 0.1% | 18.1% | -4.6% | -1.6% | -18.3 | 44.7µM*
O=C(Cc1ccccc1)N1Cc2ccccc2CC2(CCCCN2Cc2ccccn2)C1 (stereo not drawn) | / | / | / | / | / | 5.8%[6.33 µM]
Cc1cc(C(=O)Nc2ccc(CC(=O)O)cc2)c(C)o1 | -2.8% | -1.4% | 4.0% | 5.17µM* | -4.4 | 19.9%
O=C(O)CCCC(=O)N1C[C@@H]2C[C@H](C1)c1ccc(-c3ccc(Cl)cc3)c(=O)n1C2 | / | / | / | / | / | 7.8%[176 µM]
COc1ccccc1OCCCn1cc(C(C)=O)c2ccccc21 | 3.1% | 0.0% | 0.4% | ? | -10.6 | 18.7%
CC1(C)Cc2c(c(N3CCOCC3)nc3sc4c(NCc5ccccc5)nnnc4c23)CS1 | -0.6% | 3.3% | -1.9% | 2.59µM* | 1.4 | 4.8%
C[C@@H]1O[C@@H](O[C@@H]2C=C3CC[C@@H]4C(CC[C@]5(C)[C@@H](c6ccc(=O)oc6)CC[C@]45O)[C@@]3(C)CC2)[C@H](O)[C@H](O)[C@H]1O (stereo partly drawn) | -3.2% | 11.9% | ? | 0.0231µM* | 0.9 | -4.9%
SMILES | Nrf2 ARE act | ERG-DNA inh | A549 viability | Nrf2 inh | LDHA block | 12-LOX inh
COC(=O)c1c(C)n(Cc2ccccc2)c2ccc(O)cc12 | -0.6% | -16.0% | -22.2% | 13.6% | -23.7 | 15.8µM*!
CC(C)C[C@H]1C(=O)N2CCC[C@H]2[C@]2(O)O[C@](NC(=O)[C@@H]3C=C4c5cccc6[nH]c(Br)c(c56)CC4N(C)C3)(C(C)C)C(=O)N12 (stereo partly drawn) | 6.2% | -6.5% | -1.3% | ? | 0.9 | ?
O=C(c1ccc2c(c1)N(Cc1c(F)cccc1Cl)C(=O)c1ccccc1S2)N1CCC2(CC1)OCCO2 | -0.3% | 4.5% | ? | 20.6µM* | -11.3 | 0.0%
CCOc1ccc(-n2c(/C=C/c3ccccc3)nc3ccccc3c2=O)cc1 | 3.9% | 1.9% | 2.4% | / | 5.0 | 0.6%
C#C[C@H]1CN2CC[C@H]1C[C@@H]2CNC(=O)c1ccc2ccccc2c1 | / | / | / | / | / | 5.8%[176 µM]
O=[N+]([O-])/C=C/c1c(Cl)cccc1Cl | 14.1µM* | -5.4% | -6.1% | -25.6% | 0.7 | 1.8%
Cc1c(C(=O)NCCC2=CCCCC2)oc2ccc(S(=O)(=O)N3CCC4(CC3)OCCO4)cc12 | 2.1% | 5.2% | -15.9% | 7.31µM* | 1.3 | 0.0%
CC(C)CN1Cc2ccccc2-n2ccnc2C12CCN(C(=O)c1cccc(F)c1)CC2 | / | / | / | / | / | 4.6%
CC(C)CN1Cc2ccccc2-n2ccnc2C12CCN(C(=O)c1ccn[nH]1)CC2 | / | / | / | / | / | -1.0%
Cc1ccc(OCCOc2cccc(C=C3C(=O)NC(=O)NC3=O)c2)cc1 | -2.9% | 3.3% | -2.3% | ? | -23.8 | 31.6µM*
CCCCCCC(=O)N/N=C/c1c(O)n(C(C)CC)c(=S)[nH]c1=O (stereo not drawn) | 0.0% | 8.5% | -5.6% | 14.6µM* | -6.6 | ?
O=C(O)c1cccc2c1NC(C(=O)O)C1CC(Sc3ccccc3[N+](=O)[O-])C(Cl)C21 (stereo not drawn) | 0.3% | -4.6% | -8.1% | -4.5% | 13.0 | 3.16µM*
COc1ccc(CO)cc1 | / | / | / | / | / | 17.7%[176 µM]
Cc1cccc2[nH]cc(C3=CCN(C(C)C(=O)NC4CC4)CC3)c12 (stereo not drawn) | / | / | / | / | 0.2 | ?
CNc1oc(-c2ccc(C)cc2)nc1P(=O)(OC)OC | / | / | / | / | -15.8 | -8.8%
O=C1Nc2ccccc2Sc2ccccc21 | 3.7% | 2.3% | 0.0% | -12.7% | -1.2 | ?
CCCNS(=O)(=O)c1ccc(OCC(=O)N2CCN(Cc3ccc4c(c3)OCO4)CC2)c(C)c1 | 7.0% | 8.5% | 4.1% | 11.6µM* | 1.9 | ?
CC(C)CC1C(=O)N2CCC[C@H]2[C@]2(O)O[C@](NC(=O)[C@@H]3C=C4c5cccc6[nH]c(Br)c(c56)C[C@H]4N(C)C3)(C(C)C)C(=O)N12 (stereo partly drawn) | / | / | -4.9% | 16.4µM* | 0.1 | /
N=c1c2c(n(Cc3ccc(Cl)cc3Cl)c3c1CCC3)CCCC2 | 6.6% | 6.4% | ? | 13µM* | -2.0 | /
Cc1ccc2c(c1)C(c1ccccc1)=NCC(=O)N2C | 2.7% | 1.2% | -2.6% | 9.2µM* | 1.6 | 3.0%
C[CH2][Hg][S]c1ccccc1C(=O)O | ? | -10.8% | 16.4µM* | ? | -20.7 | 5.62µM*
c1ccc2c(c1)Nc1ccccc1S2 | -0.8% | -16.1% | -3.4% | -0.8% | -8.7 | 0.114µM*
